Among the data in PubChem BioAssay AID624156 (Broad Institute, 2012) are ROS induction (% of piperlongumine) values, retold here.

Among all 46,000 compounds or so, about 900 (2%) were called active. Inconclusive results (about 1%) are left out. Many of the other results were omitted from the sample, so actives are more common in it than they were. Unmarked numbers belong to inactive results. No stated cut-off is given here; in the data, active means ROS induction above about 79% (passing the limit was not always enough); inconclusive means no clear call, values can overlap the other calls.

The assay in a line: ROS inducers in U2OS cancer cells, primary screen, cell-based, H2DCF-DA fluorescence (AID 624156).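 Further: 0% = DMSO vehicle median and 100% = reference compound median.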 The following applies: at 10 µM, hits give high values.
Take `CN1CCN(CC(O)COc2ccc3ccccc3c2)CC1` (centres undefined): the ROS induction (% of piperlongumine) is -2.48%. In the case of `C=CCn1c(=S)sc2c(SCC(=O)N3CCc4ccccc43)ncnc21` it was -9.07%; in that of `O=C(CCc1nc(-c2ccccc2Cl)no1)Nc1ccccc1[N+](=O)[O-]`, -1.7%; in that of `Cc1ccc(S(=O)(=O)N(C)C[C@H]2Oc3ccc(NC(=O)Cc4cn(C)c5ccccc45)cc3CC(=O)N([C@@H](C)CO)C[C@H]2C)cc1`, 109% (active). In the case of `CN(C)c1ccc(/C=C(\C#N)S(=O)(=O)c2ccccc2)cc1C#N` it was -4.92%; in that of `CC(=O)Nc1ccc(NC(=O)CN(c2ccccc2Br)S(C)(=O)=O)cc1`, -14%; in that of `CC1CCN(C(=O)CCNS(=O)(=O)c2cccc3nsnc23)CC1`, -19.6%.

Consider `Cc1noc(C)c1NC(=O)N(C)C[C@@H]1Oc2ccc(NC(=O)Nc3ccc(C(F)(F)F)cc3)cc2C(=O)N([C@H](C)CO)C[C@@H]1C`, for which the ROS induction (% of piperlongumine) is -6.13%.

In the case of `CC(C)OC(=O)C1=c2s/c(=C\c3cccnc3)c(=O)n2C(N)=C(C#N)C1c1cccnc1` (centres undefined), the ROS induction (% of piperlongumine) is 104% (active). The value for `Fc1ccc(NCc2cn(-c3ccccc3)nc2-c2cccs2)c(F)c1` was -6.92%. In the case of `CCOC(=O)C1CCN(C(=O)CN2C(=O)c3ccccc3C2=O)CC1` it was -6.98%; in that of `NC(=O)N1CCc2ccccc21`, 6.65%. The value for `O=C(Nc1cccc(-c2nc3ccccc3o2)c1)c1ccc(Br)cc1` was 4.05%; that for `COCCOC(=O)N1C(=O)[C@@]2(c3cc(C#CCNC(N)=O)ccc31)[C@H](C(=O)N1CCN(c3ncccn3)CC1)[C@H]1C(=O)O[C@H](c3ccccc3)[C@H](c3ccccc3)N1[C@@H]2c1ccccc1OCCO` was 19.5%.

Turning to `Cc1nnc(SCc2cc(=O)[nH]c(N3CCN(Cc4ccccc4)CC3)n2)s1`, the ROS induction (% of piperlongumine) is -2.67%. The value for `Cc1ccccc1NC(=O)NC(=O)CC#N` was -16.4%. In the case of `CNC[C@H]1Oc2ccc(NS(=O)(=O)c3cn(C)cn3)cc2C(=O)N([C@@H](C)CO)C[C@@H]1C`, the ROS induction (% of piperlongumine) was 5.85%. In the case of `C[C@@H]1CCCCO[C@@H](CN(C)Cc2ccncc2)[C@@H](C)CN([C@H](C)CO)C(=O)c2cc(NS(=O)(=O)c3cccs3)ccc2O1`, the ROS induction (% of piperlongumine) was 104% (active). The value for `CNC(=O)CN1C(=O)c2ccccc2S1(=O)=O` was 3.08%; that for `C[C@H]1CN([C@@H](C)CO)C(=O)Cc2cc(NS(=O)(=O)c3cccs3)ccc2O[C@@H]1CN(C)Cc1ccc(Oc2ccccc2)cc1` was 92.6% (active). In the case of `CCNC(=S)N1CCN(CCN=CC2=C(O)CC(c3ccccc3)CC2=O)CC1` (centres undefined) it was -5.61%; in that of `C[C@H]1CN([C@@H](C)CO)C(=O)Cc2cc(NC(=O)Nc3ccc4c(c3)OCO4)ccc2O[C@H]1CN(C)Cc1ccc(C(=O)Nc2ccccc2N)cc1`, 29.3%. In the case of `Cc1c(C(=O)N(Cc2ccccc2)Cc2cccnc2)cnn1-c1ccc(F)cc1` it was -9.45%. Regarding `O=C(NCc1cccnc1)c1cnn2c(C(F)F)cc(-c3ccccc3)nc12`, the ROS induction (% of piperlongumine) is 170% (active). On to `COC(=O)c1ccc(NC(=S)N2CCOCC2)cc1`, for which the ROS induction (% of piperlongumine) was -2.33%. The value for `CCOC(=O)c1c(C)n(C)c2ccccc12` was -3.38%; that for `CCn1c2ccccc2c2nnc(SCC(=O)O)nc21` was -16.9%. The value for `COc1ccc(OC)c(NC(=O)CSc2n[nH]c(-c3ccncc3)n2)c1` was 148% (active); that for `CCOC(=O)c1nnn2c3ccccc3c(=O)n(C)c12` was 38.4%; that for `O=[N+]([O-])c1ccc(NCCNc2nc3ccccc3nc2N2CCOCC2)cc1` was 61%. In the case of `CCN(CC)c1nc(C#N)nc(OC)n1` it was 55.7%; in that of `COC(=O)c1c(C)n(CCNc2ccc([N+](=O)[O-])cc2)c2ccc(O)cc12`, 98.5% (active). As for `O=C1c2ccccc2S(=O)c2ccccc2S(=O)(=O)N1Cc1ccccc1` (centres undefined), the ROS induction (% of piperlongumine) was 205% (active). In the case of `[N-]=[N+]=Nc1ccccc1C[C@@]1(C(=O)NCc2ccccc2)N=C(c2ccc(OCCCO)cc2)O[C@@H]1c1ccccc1` it was 30.8%.

On to `Cn1nnc(NC(=O)COc2ccc(Cl)cc2Cl)n1`, for which the ROS induction (% of piperlongumine) is -1.96%. In the case of `C[C@@H]1CN([C@H](C)CO)C(=O)c2cc(NC(=O)Nc3ccc(C(F)(F)F)cc3)ccc2O[C@H]1CN(C)C(=O)Nc1ccccc1` it was 23.2%; in that of `COc1ccc(/C=C(/NC(=O)c2ccccc2)C(=O)N2CC3(C)CC2CC(C)(C)C3)cc1` (centres undefined), 1.8%; in that of `O=C(c1cc([N+](=O)[O-])ccc1NCc1cccnc1)N1CCOCC1`, 1.17%.

For the molecule `CC(=NCc1ccc2c(c1)OCO2)C1=C(O)c2ccccc2C1=O`, the ROS induction (% of piperlongumine) was 3.64%.

`CC(C)NC(=O)c1ccc2c(c1)N(Cc1ccccc1)C(=O)CS2`: the ROS induction (% of piperlongumine) is -7.88%. Regarding `CNC(=O)NC(=O)CSc1ncnc2sc(-c3ccccc3)cc12`, the ROS induction (% of piperlongumine) is 5.81%. In the case of `COc1ccc(-c2cc(C(F)(F)F)nc(SCCC(=O)N(C)c3ccccc3)n2)cc1` it was 33.5%. The value for `COc1cccc(CNS(=O)(=O)c2ccc3[nH]c(=O)ccc3c2)c1` was -8.9%. In the case of `CCc1cccc(NS(=O)(=O)c2cc(Br)cc3c2N(C(=O)C2CC2)CC3)c1` it was 31.7%; in that of `Cc1cc(Sc2nnc(C)s2)c2ccccc2n1`, 255% (active).

With `COCCCNC(=O)[C@@]1(Cc2ccccc2)COC(c2ccc(OCCCO)cc2)=N1`, the ROS induction (% of piperlongumine) was 11.7%.

With `CCCNC(=O)Cn1c(=O)c2cccn2c2ccccc21`, the ROS induction (% of piperlongumine) was -9.02%. In the case of `C[C@@H]1CN([C@@H](C)CO)C(=O)c2cc(NC(=O)C3CC3)ccc2O[C@H]1CN(C)C` it was -0.632%. Turning to `O=C(CSc1nc2c(sc3ccccc32)c(=O)n1Cc1ccccc1)NCCC1=CCCCC1`, the ROS induction (% of piperlongumine) is -2.88%. For `Cc1nn(C)cc1C(=O)c1ccccc1`, the ROS induction (% of piperlongumine) is 36.5%. For the molecule `Cc1ccc(NC(=O)c2ccc(CSc3ccccn3)cc2)c(C)c1`, the ROS induction (% of piperlongumine) is -9.72%. The value for `Nc1ncnc2nc(N3CCCCC3)[nH]c12` was -11.8%; that for `C[C@@H]1CN([C@H](C)CO)C(=O)Cc2cc(NC(=O)Cc3cn(C)c4ccccc34)ccc2O[C@@H]1CN(C)S(=O)(=O)c1ccccc1` was 18.9%. `Cc1ccc2nc(C)c3c(c2c1)N(c1ccccc1)CC3`: the ROS induction (% of piperlongumine) is 50.9%.

Turning to `Cc1ccc2c(Sc3ccc(Cl)cc3)c(C(=O)NC3CCCC3)[nH]c2c1`, the ROS induction (% of piperlongumine) was -12.5%. In the case of `C[C@H]1CN([C@@H](C)CO)C(=O)c2cccc(NS(=O)(=O)c3ccc(Cl)cc3)c2O[C@@H]1CN(C)Cc1ccc(Oc2ccccc2)cc1` it was 23.2%. Take `C[C@H](CO)N1C[C@H](C)[C@H](CN(C)C(=O)Nc2ccc(F)cc2)Oc2ncc(-c3cc4ccccc4o3)cc2C1=O`: the ROS induction (% of piperlongumine) is 130% (active). The value for `CC1CC(NC(=S)N(C)C)CC(C)(C)C1` (centres undefined) was -10.5%; that for `C[C@@H]1CCCCO[C@H](CN(C)Cc2ccncc2)[C@@H](C)CN([C@H](C)CO)C(=O)c2cc(NS(C)(=O)=O)ccc2O1` was -7.81%; that for `O=C(CCCCCCC(=O)Nc1ccccc1O)N/N=C/c1ccc(C(F)(F)F)cc1` was 7.34%. In the case of `C[C@@H]1CN([C@H](C)CO)C(=O)c2cc(NS(=O)(=O)c3ccc(F)cc3)ccc2O[C@H]1CN(C)C(=O)Nc1cccc2ccccc12` it was 6.38%; in that of `CC(C)(C)NC(=S)N1CCn2cccc2C1c1ccccc1F` (centres undefined), 2.09%; in that of `C=CCn1c2ccccc2c2nnc(SCCCC(=O)c3ccc(F)cc3)nc21`, 81.9% (active). The value for `COC(=O)C1=C(N)Oc2cc(C)oc(=O)c2C1c1cccnc1` (centres undefined) was 69.7%; that for `C[C@H]1CN([C@@H](C)CO)C(=O)CCCn2cc(nn2)CO[C@H]1CN(C)S(=O)(=O)c1ccc2ccccc2c1` was 9.35%; that for `COc1cc2c(cc1NC(=O)CCC1CCCCC1)oc1ccccc12` was -18.8%. `C[C@@H]1CN([C@@H](C)CO)C(=O)Cc2cc(NC(=O)Cn3cnnn3)ccc2O[C@@H]1CN(C)S(=O)(=O)c1cn(C)cn1`: the ROS induction (% of piperlongumine) was 4.76%.

With `C[C@H](CO)N1C[C@H](C)[C@H](CN(C)C(=O)Nc2ccc3c(c2)OCO3)Oc2ncc(C#Cc3cccc(F)c3)cc2C1=O`, the ROS induction (% of piperlongumine) is 93.9% (active). In the case of `CC(CN1CCCC1)OC(=O)c1cc(C(C)(C)C)cc(C(C)(C)C)c1` (centres undefined) it was 21.6%.
